p53 reactivation – qHTS assay for re-activators of p53 using a Luc reporter; H1299 p53-A138V BP100-luciferase reporter, luminescence, 24 h; Potency, µM (highest dose often 92.2 µM), for inactives: at the top dose activity change, positive = activation, most hits filed as activators; 320,000 compounds, 0.063% hits; also: % of control where 0% means no effect; nearly all actives have a fitted effect of over 45% in size
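H1299 (p53-null), stable ts p53-A138V + BP100-Luc; 1000 cells/well, Opti-MEM/10% FBS; cpd 4 pt, 1:5; 24 h, 37 deg C, 5% CO2; detection reagent 10 min RT; luminescence.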
ELG1 genotox – qHTS screen for small molecules that induce genotoxicity in human embryonic kidney (HEK293T) cells expressing luciferase-tagged ELG1. HEK293T ELG1-luciferase reporter, luminescence, 16 h. Potency, µM (titrated, usually from 46 µM), inactives show at the highest dose activity change, positive = activation, most hits filed as activators. 330,000 compounds, 1.3% hits; also: % of control where 0% means no effect; nearly all actives have a fitted effect of over 60% in size
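ELG1-luciferase HEK293T cells, 2,000/well; compound pinned in; 16 hr, 37 °C, 5% CO2; ONE-Glo, 30 min RT; luminescence on CCD imager.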
NPC1 prom act – qHTS Assay for NPC1 Promoter Activators; Huh7 NPC1 promoter luciferase reporter, 24 h; Potency, µM (series often up to 9.22 µM), inactives show at the top dose activation, usual class: activators; 320,000 compounds, 2.4% hits; also: % of control where 0% means no effect; nearly all actives have a fitted effect of over 60% in size
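In 1536-well qHTS, Huh7 cells harboring an NPC1 promoter–luciferase construct received compound for 24 h; activation was quantified by luminescence following luciferase reagent addition.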
FLuc modulator – qHTS profiling assay for firefly luciferase inhibitor/activator using purifed enzyme and Km concentrations of substrates (counterscreen for miR-21 project). Potency, µM (series often up to 57.5 µM), inactives show at the highest dose activity change, negative = inhibition, most hits filed as inhibitors. 360,000 compounds, 6.9% hits. Luciferin 4-monooxygenase (Photinus pyralis), P08659. purified FLuc, Km substrates, luminescence inhibition;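 also: plate controls were vehicle for no effect and reference inhibitor for full effect; nearly all actives have a fitted effect of over 55% in size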
Target sequence (P08659 whole entry, looked up): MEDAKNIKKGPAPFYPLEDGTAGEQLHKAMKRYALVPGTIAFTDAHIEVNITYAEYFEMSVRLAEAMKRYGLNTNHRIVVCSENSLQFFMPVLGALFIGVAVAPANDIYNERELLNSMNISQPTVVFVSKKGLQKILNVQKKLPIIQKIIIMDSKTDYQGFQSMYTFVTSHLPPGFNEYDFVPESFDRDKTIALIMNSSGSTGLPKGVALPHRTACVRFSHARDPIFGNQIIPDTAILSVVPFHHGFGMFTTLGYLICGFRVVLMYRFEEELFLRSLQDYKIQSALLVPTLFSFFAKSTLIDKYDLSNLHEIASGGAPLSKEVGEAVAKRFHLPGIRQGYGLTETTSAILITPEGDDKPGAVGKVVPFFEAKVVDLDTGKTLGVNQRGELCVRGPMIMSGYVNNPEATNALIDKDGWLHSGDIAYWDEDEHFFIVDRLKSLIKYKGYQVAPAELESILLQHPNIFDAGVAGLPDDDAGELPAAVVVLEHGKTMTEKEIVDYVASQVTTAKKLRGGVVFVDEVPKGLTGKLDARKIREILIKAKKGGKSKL
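Purified P. pyralis luciferase, 10 nM final, with Km-level 10 uM D-luciferin and 10 uM ATP in 50 mM Tris acetate pH 7.5, 10 mM Mg acetate, 0.01% Tween-20, 0.05% BSA; 6-point qHTS titration about 60 µM downward; luminescence read.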
SMN2 splice enh – qHTS Assay for Enhancers of SMN2 Splice Variant Expression. HEK293 SMN2-luciferase splicing reporter, luminescence, 30-36 h. Potency, µM (top dose mostly 46.1 µM), without a hit: top-dose activity change, positive = activation, actives largely listed as activators. 210,000 compounds, 2.8% hits; also: % of control where 0% means no effect; nearly all actives have a fitted effect of over 55% in size
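HEK293 cells carry an SMN2 minigene-luciferase reporter in which exon 7 inclusion puts luciferase in frame. Cells were seeded at 2000 cells/well, attached for 10-12 hours, then exposed to compounds for 30-36 hours at 37C before ONE-Glo luminescence.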
Rab9 prom act – qHTS Assay for Rab9 Promoter Activators; Potency, µM (highest dose often 9.22 µM), for the others: top-dose activation, negative = inhibition, actives largely listed as activators; 320,000 compounds, 2.8% hits; AID 485297, 2010; Huh7 Rab9 promoter-luciferase reporter, luminescence, 24 h; also: % of control where 0% means no effect; nearly all actives have a fitted effect of over 60% in size
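Huh7 cells stably carrying a Rab9 promoter-luciferase reporter, 1500 cells per well in OP-MEM I with 10% FBS, treated with compound 24 hours at 37C. Luciferase activity read by luminescence after 10 minutes with Amplite reagent.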
* hit, by the source's call; ? = inconclusive; . = no result given; [ ] = remark or other dose. The list is not random: actives were taken first. Their share in the collection is about 7.4%. Calls follow the shape of the dose curve; as a rule, active = well fitted curve in the direction sought with a large enough effect; inconclusive = small, poorly fitted or top-dose-only effect, or another doubt; inactive = no such curve, though single readings can be large; an effect the other way counts as inactive or inconclusive. Potency is read from the fitted curve at half-maximal effect.

SMILES | p53 reactivation | ELG1 genotox | NPC1 prom act | FLuc modulator | SMN2 splice enh | Rab9 prom act
CCN(CC)C(=O)c1sc(NC(=O)c2c(OC)cccc2OC)c(C#N)c1C | 13.2% | 0.0% | -0.2% | -16.1% | 14.9% | -1.2%
C/C(Cn1nnc([N+](=O)[O-])n1)=N\NC(=O)c1ccccc1O | 12.5% | -12.1% | -0.6% | 10.7µM* | . | -3.8%
COc1ccc2[nH]c(C(=O)N/N=C/c3ccc(O)cc3O)cc2c1 | ? | 15.3% | -36.2% | 10.7µM* | . | -1.7%[1.84 µM]
CCCOC(=O)c1cccc(NC(=O)CSc2nnc3cc(C)c4ccccc4n23)c1 | . | . | . | -5.8% | . | .
CCCc1nn2c(=O)cc(COC(=O)c3ccc(NC(=O)COc4ccccc4F)cc3)nc2s1 | . | . | . | 1.4% | . | .
Cc1ccc(Nc2nc(CSc3nnnn3-c3ccccc3)cs2)cc1 | . | . | . | 16.9µM* | -9.4% | .
Cc1ccc(-n2ncc3c(Nc4cccc(Cl)c4)ncnc32)c(C)c1 | . | . | . | -5.9% | . | .
O=C(O)c1ccc(CSc2nc3ccccc3o2)cc1 | 4.5% | 4.6% | -1.2% | 19µM* | -9.8% | 0.2%
Cc1nc(Nc2ccccc2)sc1-c1ccccc1 | ? | ? | 1.26µM* | 0.338µM* | . | 0.398µM*
COc1ccc(/C=C/C(=O)Nc2ccc3c(c2)CCC3)cc1OC | -11.4% | -0.1% | 0.1% | 19µM* | -35.8% | 13.4%
Clc1ccc(-c2nnc(-c3ccccc3)o2)c(Cl)c1 | -12.6% | ? | 0.398µM* | 0.426µM* | 2.51µM* | 0.891µM*
Cc1nc2nc[nH]n2c(=O)c1CCC(=O)Nc1ccc(F)cc1 | . | . | . | ? | -15.5% | .
O=S(=O)(NCc1cc(-c2ccc(Cl)cc2)no1)c1ccccc1 | 2.7% | 2.8% | 2.0% | 2.9% | -4.7% | 1.3%
CC(=O)/C(N=Nc1ccc(C(=O)O)cc1)=C(\C)O | 3.9% | 11.9% | -3.7% | 0.3% | . | -0.6%
Cc1ccc(NC(=O)O/N=C/c2ccc(N(C)C)cc2)cc1 | 22.7% | 14.6% | ? | 12µM* | . | 25.9%
COc1ccc(/C=C2\SC(=O)N(CCC(=O)N3CCN(C)CC3)C2=O)cc1 | . | 9.2% | 24.1% | 19µM* | . | 17.9%
CCC(C)NC(=O)CSc1nc2cc3c(cc2c(=O)n1Cc1ccc(C(=O)NCCc2ccc(OC)c(OC)c2)cc1)OCO3 (stereo not given) | . | . | . | 0.4% | . | .
CCOc1ccc(C(=O)Nc2ccc(CN3CCOCC3)cc2)cc1Br | 14.6% | -5.8% | 1.3% | 13.5µM* | . | 3.5%
CCc1ccc(NC(=O)C(C)Sc2ccc(S(=O)(=O)N3CCN(C)CC3)cn2)cc1 (stereo not given) | -6.8% | -1.4% | -8.1% | . | . | -0.4%
NC(=O)CC[C@H](NC(=O)c1ccc(Cl)cc1)C(=O)NNC(=O)COc1cccc(Br)c1 | -12.6% | 4.1% | . | . | . | .
O=C(NCCc1ccccc1)c1ccccc1NC(=O)C1CCCO1 (stereo not given) | 2.5% | ? | 1.41µM* | ? | 3.55µM* | 1.26µM*
c1ccc(-c2csc3ncnc(NCc4ccccn4)c23)cc1 | -2.4% | -12.8% | -6.5% | -16.4% | . | -17.9%
CN(C)c1ccc(CNC(=O)Cn2c(=O)oc3cc(S(=O)(=O)N4CCCCCC4)ccc32)cc1 | . | . | . | -16.3% | . | .
Cc1ccc2oc(-c3ccc(NC(=O)c4oc5ccc(Cl)cc5c4C)cc3)nc2c1 | . | . | . | -1.5% | -2.1% | .
O=C(Nc1ccnn1C1CCN(C(=O)CCc2ccc(F)cc2)CC1)C1CCOC1 (stereo not given) | -6.0% | 4.5% | -0.1% | 4.1% | . | 1.9%
SMILES | p53 reactivation | ELG1 genotox | NPC1 prom act | FLuc modulator | SMN2 splice enh | Rab9 prom act
Cc1cc(=O)[nH]c(N/N=C/c2c[nH]c3ccccc23)n1 | 8.0% | 3.9% | 3.9% | ? | . | 19.8%
O=C(CC1CCCC1)Nc1ccc2c(c1)CCC2 | 12.5% | ? | 2.51µM* | 13.5µM* | ? | 3.55µM*
COc1cc(OC)cc(-c2nc3ccccc3s2)c1 | 13.1% | ? | 11.0% | 8.49µM* | ? | 12.8%
CCCCOc1ccc(-c2ncc(Cl)cn2)cc1 | ? | 12.6µM* | 2.51µM* | 2.69µM* | 12.6µM* | 1.78µM*
CCOc1ccccc1NC(=O)c1ccc2c(=O)n3c(nc2c1)CCCCC3 | -11.5% | -5.7% | 10.7% | ? | . | 3.7%
Cc1ccc(NC(=O)CSc2cn(CC(=O)N3CCCC3)c3ccccc23)cc1Cl | . | . | . | -17.2% | . | .
CSc1ncccc1C(=O)OCC(=O)c1cccs1 | 1.8% | 0.3% | -4.1% | 19µM* | 5.1% | -1.6%
Cn1c(SCc2ccc(Br)cc2)nc2c([nH]c3ccccc32)c1=O | . | . | . | 0.1% | . | .
O=C1c2ccccc2CCC12N=NCC2c1ccc(Cl)cc1 (stereo not given) | -7.6% | -0.2% | -3.9% | 21.3µM* | -13.3% | 6.8%
Cc1cccc(NC(=O)Cn2nnc(C(=O)NCc3cccs3)c2N)c1 | . | . | . | -7.8% | 7.7% | .
Cc1cccc(NC(=O)CSc2nnc(NC(=O)C3CCC3)s2)c1 | -0.1% | -1.9% | 1.2% | -3.8% | . | 0.6%
O=C(Nc1ccc(CN2CCOCC2)cc1)c1ccco1 | . | ? | 2µM* | 21.3µM* | . | 1.41µM*
Cc1ccccc1NC(=O)NNC(=O)COc1ccc2ccccc2c1 | -10.1% | 0.8% | 18.6% | -2.0% | . | 32.0%
CCOC(=O)Nc1nc2ccccc2s1 | ? | 3.66µM* | 3.16µM* | 6.75µM* | ? | 3.55µM*
O=C1CC(c2cccs2)Sc2nc3ccccc3n21 (stereo not given) | ? | ? | -3.4% | 3.38µM* | ? | 0.0%
O=C(Nc1cccnc1)c1sc(Nc2ccccc2F)nc1-c1ccccc1 | 1.6% | 11.0% | 0.9% | -0.7% | . | ?
COc1cccc(CNC(=O)CNS(=O)(=O)c2ccc(Br)s2)c1 | -1.7% | -4.2% | -0.7% | -2.7% | . | -4.5%
CSc1nc2ccc(NC(=O)c3ccc(=O)n(C)n3)cc2s1 | 1.8% | 22.1% | 28.3% | 16.9µM* | -17.1% | ?
Cc1cc(C)n(-c2ccc(C(=O)Nc3nnc(C)s3)cc2)n1 | 7.3% | ? | 12.8% | 13.5µM* | 2.2% | ?
O=C(c1csnn1)N1CCC2(CC1)CN(c1cccc(-c3ccccc3)c1)C2 | . | . | . | . | -29.0% | .
